# Measurements taken from PubChem BioAssay (NCATS).
# Inconclusive results are not listed. A call without a number means that no potency is given here. Calls of active or inactive are those of the source. Unless noted, calls follow the shape of the dose curve; as a rule, active = well fitted curve in the direction sought with a large enough effect; inconclusive = small, poorly fitted or top-dose-only effect, or another doubt; inactive = no such curve, though single readings can be large; an effect the other way counts as inactive or inconclusive.
# Tests used:
# [1] = qHTS for differential inhibitors of proliferation of Plasmodium falciparum line HB3 (AID 1886); settings: Potency: Plasmodium falciparum HB3 proliferation inhibition;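 also: parasites grown with compound for 72 h before SYBR Green readout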; also: potency is read from the fitted curve at half-maximal effect
# [2] = target: Ferritin light chain (Equus caballus) (UniProt P02791); experiment: qHTS Validation Assay for Identification of Novel General Anesthetics (AID 2323); also: series mostly up to about 77 µM
# Sequence of Ferritin light chain (Equus caballus) (P02791 2-175 limits assumed): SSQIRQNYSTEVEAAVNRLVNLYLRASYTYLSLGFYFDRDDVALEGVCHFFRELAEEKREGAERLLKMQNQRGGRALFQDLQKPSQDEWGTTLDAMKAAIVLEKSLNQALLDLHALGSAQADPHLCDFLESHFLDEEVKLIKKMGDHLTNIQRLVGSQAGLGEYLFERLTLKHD
# Summary of the method: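 Competitive displacement of the profluorescent anesthetic 1-AMA (50% saturated, PBS) from 10 uM apoferritin, 10 min, room temperature. Activity is normalized 380/535 nm fluorescence; concentration-response fitted with a four-parameter Hill equation.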
# [3] = target: ATP-dependent DNA helicase Q1 (Homo sapiens) (UniProt P46063); experiment: qHTS Validation Assay for Inhibitors of RecQ-Like Dna Helicase 1 (RECQ1) (AID 2353)
# Sequence of ATP-dependent DNA helicase Q1 (Homo sapiens) (P46063 whole entry, looked up): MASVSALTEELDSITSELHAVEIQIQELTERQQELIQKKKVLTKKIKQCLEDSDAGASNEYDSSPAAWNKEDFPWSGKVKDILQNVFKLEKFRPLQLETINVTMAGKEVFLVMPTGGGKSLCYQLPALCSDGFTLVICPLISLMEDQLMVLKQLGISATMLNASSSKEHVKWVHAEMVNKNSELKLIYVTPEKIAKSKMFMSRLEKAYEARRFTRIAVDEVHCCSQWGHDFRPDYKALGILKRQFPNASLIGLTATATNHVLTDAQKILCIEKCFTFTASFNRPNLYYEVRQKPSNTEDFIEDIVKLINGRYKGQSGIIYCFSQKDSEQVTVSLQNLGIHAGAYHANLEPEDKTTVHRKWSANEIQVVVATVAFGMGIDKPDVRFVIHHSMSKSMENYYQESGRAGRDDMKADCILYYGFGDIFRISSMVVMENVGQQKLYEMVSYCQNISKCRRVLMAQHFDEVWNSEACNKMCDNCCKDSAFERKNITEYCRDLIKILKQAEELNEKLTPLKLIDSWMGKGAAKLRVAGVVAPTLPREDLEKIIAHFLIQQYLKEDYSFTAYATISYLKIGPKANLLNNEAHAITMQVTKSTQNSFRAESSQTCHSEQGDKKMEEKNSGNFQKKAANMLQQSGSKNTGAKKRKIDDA
# Summary of the method: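 50 nM RECQ1T1 preincubated 15 min with compound in Tris pH 8.0 buffer with MgCl2, DTT, Tween-20 and 2.5 ug/ml poly(dI-dC); started with 200 nM TAMRA/BHQ-2 forked duplex and 2 mM ATP. Unwinding read as fluorescence (525/598 nm), two reads 2 h apart.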
# [4] = High Content Imaging Cell-Based qHTS for Inhibitors of the mTORC1 Signaling Pathway in MEF (Tsc2-/-, p53-/-) Cells (AID 2666);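 also: percent of cells scored positive for phospho-rpS6 Ser235/236 immunostaining by imaging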
# Summary of the method: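 Cells were plated, dosed with compound after 24 hrs, and incubated another 24 hrs at 37 degree Celsius. Fixed cells were immunostained for phospho-rpS6 Ser235/236 and counterstained, and the normalized signal was scored as % active cells against rapamycin and DMSO controls.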
# [5] = High Content Imaging Cell-Based qHTS for Inhibitors of the mTORC1 Signaling Pathway in MEF Cells (AID 2667);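 also: Tsc2-/- p53-/- MEFs stably re-expressing wild-type Tsc2 exposed 24 h; series mostly up to about 38 µM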
# Summary of the method: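 Immunofluorescence for rpS6 phosphorylation in MEFs of Tsc2-/-, p53-/- background rescued with WT Tsc2. Compound exposure lasted 24 hrs. Inhibition was scored against rapamycin-treated control wells.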
# [6] = Cytometry Cell-Based qHTS for Inhibitors of the mTORC1 Signaling Pathway in MEF cells (AID 2668);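 also: Tsc2-/- p53-/- mouse embryonic fibroblasts stably re-expressing wild-type Tsc2; percent cells positive for phospho-rpS6 Ser235/236 relative to propidium iodide stain; series mostly up to about 38 µM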
# Summary of the method: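 Phospho-rpS6 (Ser235/236) immunofluorescence over PI signal, scored as % positive cells using thresholds from 7.5 nM rapamycin and DMSO wells, after 24 h compound exposure of WT-Tsc2-rescued Tsc2-/-, p53-/- MEFs. PI cell count recorded for viability.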
# [7] = target: Ubiquitin carboxyl-terminal hydrolase 2 (Homo sapiens) (UniProt O75604); experiment: qHTS Validation Assay for Inhibitors of Ubiquitin-specific Protease USP2a Using CHOP2 as the Reporter (AID 463106)
# Sequence of Ubiquitin carboxyl-terminal hydrolase 2 (Homo sapiens) (O75604 whole entry, looked up): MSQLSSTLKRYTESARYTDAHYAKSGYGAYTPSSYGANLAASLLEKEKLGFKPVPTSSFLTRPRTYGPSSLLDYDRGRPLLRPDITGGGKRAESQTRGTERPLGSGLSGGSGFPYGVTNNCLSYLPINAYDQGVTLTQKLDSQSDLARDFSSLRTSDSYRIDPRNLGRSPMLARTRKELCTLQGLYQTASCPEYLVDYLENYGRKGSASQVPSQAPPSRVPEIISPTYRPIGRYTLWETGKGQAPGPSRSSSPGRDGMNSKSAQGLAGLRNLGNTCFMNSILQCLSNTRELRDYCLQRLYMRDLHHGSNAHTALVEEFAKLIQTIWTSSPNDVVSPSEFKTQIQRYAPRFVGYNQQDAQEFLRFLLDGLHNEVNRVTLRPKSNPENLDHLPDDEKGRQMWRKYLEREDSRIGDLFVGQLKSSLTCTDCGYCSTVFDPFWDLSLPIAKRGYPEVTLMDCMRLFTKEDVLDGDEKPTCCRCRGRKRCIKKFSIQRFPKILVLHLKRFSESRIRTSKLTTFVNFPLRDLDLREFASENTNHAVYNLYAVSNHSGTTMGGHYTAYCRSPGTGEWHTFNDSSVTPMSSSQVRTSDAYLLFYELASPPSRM
# Summary of the method: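 10nM USP2 core + cpd, 30min RT; add 25nM Ub-CHOP2/25nM substrate; 60min RT; FI 485/531nm. Buffer Tris pH 8.0, CaCl2, BME, CHAPS. Norm. to NEM = 100% inhibition; time-zero read flags fluorescent artifacts.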
# [8] = target: DNA polymerase III PolC-type (Bacillus subtilis (strain 168)) (UniProt P13267); experiment: qHTS Validation Assay for the Inhibitors of DNA Replication in Gram-Positive Bacteria (AID 485295); also: potency is read from the fitted curve at half-maximal effect
# Sequence of DNA polymerase III PolC-type (Bacillus subtilis (strain 168)) (P13267 whole entry, looked up): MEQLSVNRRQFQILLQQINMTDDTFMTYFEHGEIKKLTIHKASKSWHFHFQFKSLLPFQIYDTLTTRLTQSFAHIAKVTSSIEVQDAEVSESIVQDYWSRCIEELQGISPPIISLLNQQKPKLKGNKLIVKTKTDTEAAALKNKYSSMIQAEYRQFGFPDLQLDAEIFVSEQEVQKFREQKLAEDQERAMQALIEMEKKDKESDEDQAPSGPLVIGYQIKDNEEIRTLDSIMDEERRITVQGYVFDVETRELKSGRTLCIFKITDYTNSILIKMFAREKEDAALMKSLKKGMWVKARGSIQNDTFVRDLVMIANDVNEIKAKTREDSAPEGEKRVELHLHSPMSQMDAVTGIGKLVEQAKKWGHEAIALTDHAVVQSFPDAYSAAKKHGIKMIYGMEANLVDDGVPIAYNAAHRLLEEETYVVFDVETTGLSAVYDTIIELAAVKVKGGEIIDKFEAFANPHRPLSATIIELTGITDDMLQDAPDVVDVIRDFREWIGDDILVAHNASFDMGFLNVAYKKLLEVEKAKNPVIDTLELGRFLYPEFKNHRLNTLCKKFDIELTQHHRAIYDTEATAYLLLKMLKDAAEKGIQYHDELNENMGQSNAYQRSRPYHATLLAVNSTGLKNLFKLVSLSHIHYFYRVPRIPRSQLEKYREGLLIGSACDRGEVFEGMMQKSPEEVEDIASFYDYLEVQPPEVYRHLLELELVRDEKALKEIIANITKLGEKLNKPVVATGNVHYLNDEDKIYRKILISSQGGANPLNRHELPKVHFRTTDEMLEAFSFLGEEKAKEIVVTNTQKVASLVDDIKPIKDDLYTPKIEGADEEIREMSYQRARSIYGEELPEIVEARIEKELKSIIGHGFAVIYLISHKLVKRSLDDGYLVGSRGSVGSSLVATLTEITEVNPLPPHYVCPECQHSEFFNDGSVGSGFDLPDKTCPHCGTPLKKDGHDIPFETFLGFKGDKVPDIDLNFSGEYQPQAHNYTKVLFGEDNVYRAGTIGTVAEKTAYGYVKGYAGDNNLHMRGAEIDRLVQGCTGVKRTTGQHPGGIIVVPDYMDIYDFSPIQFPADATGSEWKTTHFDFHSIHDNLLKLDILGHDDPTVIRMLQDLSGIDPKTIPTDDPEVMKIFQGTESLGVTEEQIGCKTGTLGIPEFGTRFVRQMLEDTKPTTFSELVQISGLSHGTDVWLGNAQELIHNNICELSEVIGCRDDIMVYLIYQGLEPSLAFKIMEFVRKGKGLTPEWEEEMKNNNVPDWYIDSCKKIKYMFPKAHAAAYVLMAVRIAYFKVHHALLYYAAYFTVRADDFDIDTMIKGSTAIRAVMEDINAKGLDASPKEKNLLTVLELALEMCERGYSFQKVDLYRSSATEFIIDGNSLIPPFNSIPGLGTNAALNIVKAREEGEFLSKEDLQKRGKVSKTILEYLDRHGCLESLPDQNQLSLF
# Summary of the method: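 Double-stranded DNA product detected by PicoGreen fluorescence after EDTA quench. Compound incubated with B. subtilis holoenzyme (PolC, beta subunit, SSB, primase) before substrate addition; primed replication of M13Gori with dNTPs and NTPs at room temperature; DMSO defines 0% inhibition.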
# [9] = target: Beta-2 adrenergic receptor (Homo sapiens) (UniProt P07550); experiment: qHTS validation assay of beta-arrestin-biased ligands of beta2-adrenergic receptor (AID 485366)
# Sequence of Beta-2 adrenergic receptor (Homo sapiens) (P07550 whole entry, looked up): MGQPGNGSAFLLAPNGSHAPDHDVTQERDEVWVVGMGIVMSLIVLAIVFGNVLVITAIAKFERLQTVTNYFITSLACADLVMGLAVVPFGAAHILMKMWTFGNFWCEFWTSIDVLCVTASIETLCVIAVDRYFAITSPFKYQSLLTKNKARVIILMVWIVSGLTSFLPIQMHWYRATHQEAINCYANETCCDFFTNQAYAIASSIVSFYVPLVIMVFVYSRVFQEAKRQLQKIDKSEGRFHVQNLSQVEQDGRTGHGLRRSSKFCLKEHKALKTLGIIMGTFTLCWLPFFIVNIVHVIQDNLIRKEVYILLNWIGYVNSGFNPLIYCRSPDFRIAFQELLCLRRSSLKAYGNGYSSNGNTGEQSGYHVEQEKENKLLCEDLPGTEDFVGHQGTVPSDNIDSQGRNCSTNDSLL
# Summary of the method: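 Tango cells (recombinant beta2-AR with recombinant beta-arrestin; recruitment releases tTA driving luciferase) were treated with compounds titrated up to 46 microM for 18 hr at 37 degrees C. Luminescence gave %Activity, and concentration-response curves were curve-classified.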
# [10] = target: Thioredoxin reductase 1, cytoplasmic (Rattus norvegicus) (UniProt O89049); experiment: qHTS Assay for Substrates of Mammalian Selenoprotein Thioredoxin Reductase 1 (TrxR1) (AID 488772);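 also: NADPH fluorescence in the first read after selenite addition and not the 8 min delta; series mostly up to about 57 µM; a drop in NADPH fluorescence below the no-compound background marks a TrxR1 substrate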
# Sequence of Thioredoxin reductase 1, cytoplasmic (Rattus norvegicus) (O89049 whole entry, looked up): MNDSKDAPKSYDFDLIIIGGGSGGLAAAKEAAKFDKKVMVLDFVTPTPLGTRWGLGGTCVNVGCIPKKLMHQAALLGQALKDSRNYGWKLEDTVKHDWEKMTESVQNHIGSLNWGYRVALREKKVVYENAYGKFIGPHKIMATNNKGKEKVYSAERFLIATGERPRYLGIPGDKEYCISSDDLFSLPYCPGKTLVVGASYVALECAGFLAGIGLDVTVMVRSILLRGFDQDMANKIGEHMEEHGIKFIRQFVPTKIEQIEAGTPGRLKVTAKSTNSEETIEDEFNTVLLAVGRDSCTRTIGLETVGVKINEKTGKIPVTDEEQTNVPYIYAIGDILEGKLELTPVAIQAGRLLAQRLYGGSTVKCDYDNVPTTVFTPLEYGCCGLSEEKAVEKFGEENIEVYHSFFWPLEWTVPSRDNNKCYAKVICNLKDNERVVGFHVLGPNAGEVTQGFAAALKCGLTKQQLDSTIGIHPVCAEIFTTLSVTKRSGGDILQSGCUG
# Summary of the method: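 Quantitative HTS in Tris-HCl buffer at pH 7.5 with EDTA and Tween-20, using rat TrxR1, 400 uM NADPH and 400 uM selenite (final). A fall in initial NADPH fluorescence relative to background marked substrate behaviour.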
# [11] = Cytometric Cell-Based qHTS for Inhibitors of the mTORC1 Signaling Pathway in MEF (Tsc2-/-, p53-/-) Cells (AID 2660);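 also: Tsc2 and p53 null MEFs carrying empty vector with compound for 24 h; percent of cells above a phospho-rpS6 to PI ratio cutoff in each well; series mostly up to about 38 µM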
# Summary of the method: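 Readout: Alexa-488 phospho-rpS6 (Ser235/236) intensity divided by PI intensity, thresholded against 7.5 nM rapamycin wells and reported as % positive cells. PI cell count served as the viability measure. Compound exposure was 24 hrs at 37 degree Celsius.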
# [12] = target: ATP-dependent 6-phosphofructokinase (Trypanosoma brucei brucei) (UniProt O15648); experiment: qHTS Validation Assay to Find Inhibitors of T. brucei phosphofructokinase (AID 485368); settings: outcome: dose series up to 57.5 µM
# Sequence of ATP-dependent 6-phosphofructokinase (Trypanosoma brucei brucei) (O15648 whole entry, looked up): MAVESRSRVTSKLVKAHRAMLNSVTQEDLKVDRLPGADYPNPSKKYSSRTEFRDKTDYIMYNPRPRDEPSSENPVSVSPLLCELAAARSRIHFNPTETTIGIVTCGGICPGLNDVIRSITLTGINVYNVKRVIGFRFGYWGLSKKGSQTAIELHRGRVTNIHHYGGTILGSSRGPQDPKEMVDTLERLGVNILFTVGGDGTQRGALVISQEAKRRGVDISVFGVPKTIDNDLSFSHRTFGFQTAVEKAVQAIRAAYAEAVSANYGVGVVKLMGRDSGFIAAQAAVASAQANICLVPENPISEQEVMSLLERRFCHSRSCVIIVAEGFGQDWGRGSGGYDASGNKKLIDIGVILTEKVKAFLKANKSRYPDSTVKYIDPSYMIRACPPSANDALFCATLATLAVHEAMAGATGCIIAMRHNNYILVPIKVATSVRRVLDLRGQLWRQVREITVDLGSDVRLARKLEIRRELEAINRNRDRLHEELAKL
# Summary of the method: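 Compounds (up to 57 uM, titration series) were pinned into substrate buffer, then 1.25 nM PFK added; after 45 min at room temperature, ADP product was quantified by ADP-Glo luminescence and concentration-response curves fitted.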
# [13] = Quantitative high throughput screen for delayed death inhibitors of the malarial parasite plastid, 96 hour incubation (AID 488745); also: nearly all actives have a fitted effect of over 70% in size; also: potency is read from the fitted curve at half-maximal effect
# Summary of the method: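 Growth of reporter-bearing P. falciparum in red cells is measured after 96 h with compound, covering two erythrocytic cycles. Luminescence from the integrated luciferase serves as the growth signal.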
# [14] = qHTS Assay for Modulators of Human Peripheral Myelin Protein 22 (PMP22) Expression/Activity (AID 1967; active = well fitted curve in the direction sought with a large enough effect in the signal ratio; the % refers to the signal ratio)
# Summary of the method: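 Readout is the corrected green/red luminescence ratio after 24 h compound exposure, normalised to untreated cells (0%). Engineered MSC80 mouse Schwann cells express green luciferase from the mouse Pmp22 promoter and red luciferase from EF-alpha as internal control.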
# [15] = Validation screen for small molecules that induce DNA re-replication in MCF 10A normal breast cells (AID 463097); also: nearly all actives have a fitted effect of over 60% in size; also: potency is read from the fitted curve at half-maximal effect
# Summary of the method: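 Read-out is Hoechst total nuclear intensity by fluorescence scanning imager, flagging increased high-DNA-content nuclei. Compounds were incubated with MCF 10A cells for 48 hr (37 C, 5% CO2) before 40 min staining.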
# [16] = target: Tumor susceptibility gene 101 protein (Homo sapiens) (UniProt Q99816); experiment: qHTS Validation Assay for Iinhibitors of HIV-1 Budding by Blocking the Interaction of PTAP/TSG101 (AID 485342; calls by dose curve)
# Sequence of Tumor susceptibility gene 101 protein (Homo sapiens) (Q99816 whole entry, looked up, the tested form may be a part): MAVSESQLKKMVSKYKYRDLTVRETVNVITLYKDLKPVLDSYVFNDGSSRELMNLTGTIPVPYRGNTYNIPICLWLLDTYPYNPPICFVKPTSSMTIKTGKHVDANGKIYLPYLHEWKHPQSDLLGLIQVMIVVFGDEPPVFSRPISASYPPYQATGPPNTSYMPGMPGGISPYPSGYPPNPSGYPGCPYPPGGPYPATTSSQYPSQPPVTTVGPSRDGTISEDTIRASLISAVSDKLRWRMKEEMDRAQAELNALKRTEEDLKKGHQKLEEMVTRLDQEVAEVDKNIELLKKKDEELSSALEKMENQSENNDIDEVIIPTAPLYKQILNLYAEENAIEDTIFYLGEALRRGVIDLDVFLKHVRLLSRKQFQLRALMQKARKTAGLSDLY
# Summary of the method: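 Fluorescence polarization of 50 nM FITC-PTAP peptide bound to 10 uM Tsg101 binding domain was read after 20 min room-temperature incubation with compounds, in 10 mM HEPES pH 7.5, 0.15 M NaCl, 0.01% Tween 20.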
# [17] = qHTS Validation Assay to Find Inhibitors of Chronic Active B-Cell Receptor Signaling (AID 485345; active = well fitted curve in the direction sought with a large enough effect in the main read-out, with a control signal flat, not every such curve was filed as active)
# Summary of the method: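 Read-out: ratio of filter-corrected green (IkappaBalpha fusion) to red (native) luciferase signal in doxycycline-induced TMD8 cells after 4 h at 37C. Titration spanned 46 uM–3 nM; Data were normalised to basal cells and 10 uM MG-132 wells.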
# [18] = Quantitative high throughput screen for delayed death inhibitors of the malarial parasite plastid, 48 hour incubation (AID 488752); also: nearly all actives have a fitted effect of over 65% in size; also: potency is read from the fitted curve at half-maximal effect
# Summary of the method: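 One parasite generation (48 h, 37 C, 5% CO2) of luciferase-reporter P. falciparum in erythrocytes is run with test compound; decreased luminescence indicates inhibited growth.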
# [19] = target: RecQ-like DNA helicase BLM (Homo sapiens) (UniProt P54132); experiment: qHTS Validation Assay for Inhibitors of Bloom's syndrome helicase (BLM) (AID 2364)
# Summary of the method: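 Forked 20-bp duplex substrate (200 nM, TAMRA/BHQ-2) plus 2 mM ATP added after 15 min compound preincubation with 50 nM enzyme, pH 8.0, poly(dI-dC) 2.5 ug/ml. Strand separation followed by fluorescence (525/598 nm) over 2 h, normalized to enzyme-free and DMSO controls.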
SMILES,Potency [1],outcome [2],Potency [3],Potency [4],Potency [5],Potency [6],outcome [7],Potency [8],outcome [9],outcome [10],outcome [11],outcome [12],Potency [13],outcome [14],Potency [15],outcome [16],Potency [17],Potency [18],Potency [19]
C[n+]1cc2c3c(ccc2c2ccc4cc5c(cc4c21)OCO5)OCO3,3160 nM (active),inactive,inactive,inactive,inactive,inactive,inactive,8440 nM (active),inactive,inactive,–,–,–,–,–,–,–,–,–
Cc1cc(C)c(/C=C2\C(=O)Nc3ccccc32)[nH]1,inactive,inactive,–,inactive,inactive,–,–,inactive,inactive,inactive,inactive,inactive,inactive,–,–,–,–,–,–
CN/C(=C\[N+](=O)[O-])NCCSCc1ccc(CN(C)C)o1,–,inactive,inactive,inactive,inactive,inactive,inactive,inactive,inactive,inactive,inactive,–,inactive,inactive,inactive,inactive,inactive,inactive,–
COC(=O)[C@H]1[C@H]2C[C@@H]3c4[nH]c5cc(OC)ccc5c4CCN3C[C@H]2C[C@@H](OC(=O)c2cc(OC)c(OC)c(OC)c2)[C@@H]1OC,1260 nM (active),inactive,inactive,inactive,inactive,inactive,inactive,inactive,inactive,inactive,–,–,928 nM (active),–,11200 nM (active),inactive,–,1470 nM (active),–
NC(Cc1ccc(Cl)cc1)C(=O)O (stereo not drawn),inactive,inactive,inactive,–,inactive,inactive,inactive,inactive,inactive,inactive,–,–,inactive,–,–,inactive,inactive,inactive,–
CCNC(=O)N1CCN(CCCC(c2ccc(F)cc2)c2ccc(F)cc2)CC1,1120 nM (active),inactive,inactive,inactive,inactive,–,inactive,inactive,inactive,–,–,inactive,1650 nM (active),–,–,inactive,inactive,2940 nM (active),–
Nc1nc(N)c2nc(-c3ccccc3)c(N)nc2n1,12600 nM (active),–,inactive,inactive,inactive,–,inactive,inactive,inactive,inactive,inactive,–,8280 nM (active),–,–,inactive,–,–,inactive
CCn1ccnc1CC1COc2ccccc2O1 (stereo not drawn),–,inactive,inactive,inactive,inactive,inactive,inactive,inactive,inactive,inactive,inactive,–,inactive,–,–,inactive,inactive,inactive,inactive
CCc1c(C)[nH]c2c1C(=O)C(CN1CCOCC1)CC2 (stereo not drawn),inactive,inactive,inactive,inactive,inactive,inactive,inactive,inactive,inactive,inactive,–,–,inactive,–,inactive,inactive,inactive,inactive,–
